Data from the supplement of paper PMC7261846.
± gives the uncertainty stated by the source.

Test system: Candida albicans SNY425 biofilm
Experiment: biofilm OD600 with compound plus antifungal (OD600 (absorbance)); higher = more biofilm remaining
[1] = assay detail: disruption of 24-h mature biofilm (compound + antifungal for a second 24 h)
[2] = assay detail: sustained inhibition (compound + antifungal during 90-min adherence and 24-h growth)

Cc1ccc(S(=O)(=O)N[C@@H](Cc2ccccc2)C(=O)CCl)cc1 + C[C@@H]1[C@H](O)[C@@H](C)/C=C/C=C/C=C/C=C/C=C/C=C/C=C/[C@H](O[C@@H]2O[C@H](C)[C@@H](O)[C@H](N)[C@@H]2O)C[C@@H]2O[C@](O)(C[C@@H](O)C[C@@H](O)[C@H](O)CC[C@@H](O)C[C@@H](O)CC(=O)O[C@H]1C)C[C@H](O)[C@H]2C(=O)O [amphotericin B] (first compound 4 µM)
biofilm OD600 [1]: 0.25 ± 0.011
biofilm OD600 [2]: 0.158 ± 0.0081

O=C(O[C@@H]1Cc2c(O)cc(O)cc2O[C@@H]1c1cc(O)c(O)c(O)c1)c1cc(O)c(O)c(O)c1 [Epigallocatechin gallate] + CC[C@H](C)C[C@H](C)CCCCCCCCC(=O)N[C@H]1C[C@@H](O)[C@@H](NCCN)NC(=O)[C@@H]2[C@@H](O)CCN2C(=O)[C@H]([C@H](O)CCN)NC(=O)[C@H]([C@H](O)[C@@H](O)c2ccc(O)cc2)NC(=O)[C@@H]2C[C@@H](O)CN2C(=O)[C@H]([C@@H](C)O)NC1=O [caspofungin] (first compound 12.5 µM)
biofilm OD600 [1]: 0.264 ± 0.016
biofilm OD600 [2]: 0.211 ± 0.01

CC(C)C[C@H](NP(=O)(O)O[C@@H]1O[C@@H](C)[C@H](O)[C@@H](O)[C@H]1O)C(=O)N[C@@H](Cc1c[nH]c2ccccc12)C(=O)O [Phosphoramidon] + CC[C@H](C)C[C@H](C)CCCCCCCCC(=O)N[C@H]1C[C@@H](O)[C@@H](NCCN)NC(=O)[C@@H]2[C@@H](O)CCN2C(=O)[C@H]([C@H](O)CCN)NC(=O)[C@H]([C@H](O)[C@@H](O)c2ccc(O)cc2)NC(=O)[C@@H]2C[C@@H](O)CN2C(=O)[C@H]([C@@H](C)O)NC1=O [caspofungin] (first compound 12.5 µM)
biofilm OD600 [1]: 0.273 ± 0.012
biofilm OD600 [2]: 0.191 ± 0.013

CCC[C@@]1(CCc2ccccc2)CC(O)=C([C@H](CC)c2cccc(NS(=O)(=O)c3ccc(C(F)(F)F)cn3)c2)C(=O)O1 [tipranavir] + C[C@@H]1[C@H](O)[C@@H](C)/C=C/C=C/C=C/C=C/C=C/C=C/C=C/[C@H](O[C@@H]2O[C@H](C)[C@@H](O)[C@H](N)[C@@H]2O)C[C@@H]2O[C@](O)(C[C@@H](O)C[C@@H](O)[C@H](O)CC[C@@H](O)C[C@@H](O)CC(=O)O[C@H]1C)C[C@H](O)[C@H]2C(=O)O [amphotericin B] (first compound 12.5 µM)
biofilm OD600 [1]: 0.264 ± 0.0073
biofilm OD600 [2]: 0.185 ± 0.0069

CC(C)CCNC(=O)[C@H](CC(C)C)NC(=O)[C@H]1O[C@@H]1C(=O)O + CC[C@H](C)C[C@H](C)CCCCCCCCC(=O)N[C@H]1C[C@@H](O)[C@@H](NCCN)NC(=O)[C@@H]2[C@@H](O)CCN2C(=O)[C@H]([C@H](O)CCN)NC(=O)[C@H]([C@H](O)[C@@H](O)c2ccc(O)cc2)NC(=O)[C@@H]2C[C@@H](O)CN2C(=O)[C@H]([C@@H](C)O)NC1=O [caspofungin] (first compound 12.5 µM)
biofilm OD600 [1]: 0.268 ± 0.0056
biofilm OD600 [2]: 0.17 ± 0.01

CC(C)C[C@@H](C=O)NC(=O)[C@H](CC(C)C)NC(=O)[C@H](CC(C)C)NC(=O)OCc1ccccc1 + C[C@@H]1[C@H](O)[C@@H](C)/C=C/C=C/C=C/C=C/C=C/C=C/C=C/[C@H](O[C@@H]2O[C@H](C)[C@@H](O)[C@H](N)[C@@H]2O)C[C@@H]2O[C@](O)(C[C@@H](O)C[C@@H](O)[C@H](O)CC[C@@H](O)C[C@@H](O)CC(=O)O[C@H]1C)C[C@H](O)[C@H]2C(=O)O [amphotericin B] (first compound 12.5 µM)
biofilm OD600 [1]: 0.29 ± 0.0045
biofilm OD600 [2]: 0.209 ± 0.017

CSCCC(C=O)NC(=O)C(CC(C)C)NC(=O)[C@H](CC(C)C)NC(C)=O (stereo partly specified) [Calpain Inhibitor II (ALLM)] + C[C@@H]1[C@H](O)[C@@H](C)/C=C/C=C/C=C/C=C/C=C/C=C/C=C/[C@H](O[C@@H]2O[C@H](C)[C@@H](O)[C@H](N)[C@@H]2O)C[C@@H]2O[C@](O)(C[C@@H](O)C[C@@H](O)[C@H](O)CC[C@@H](O)C[C@@H](O)CC(=O)O[C@H]1C)C[C@H](O)[C@H]2C(=O)O [amphotericin B] (first compound 12.5 µM)
biofilm OD600 [1]: 0.247 ± 0.0052
biofilm OD600 [2]: 0.193 ± 0.0094

CCCC[C@@H](C=O)NC(=O)[C@H](CC(C)C)NC(=O)OCc1ccccc1 [Calpeptin] + C[C@@H]1[C@H](O)[C@@H](C)/C=C/C=C/C=C/C=C/C=C/C=C/C=C/[C@H](O[C@@H]2O[C@H](C)[C@@H](O)[C@H](N)[C@@H]2O)C[C@@H]2O[C@](O)(C[C@@H](O)C[C@@H](O)[C@H](O)CC[C@@H](O)C[C@@H](O)CC(=O)O[C@H]1C)C[C@H](O)[C@H]2C(=O)O [amphotericin B] (first compound 12.5 µM)
biofilm OD600 [1]: 0.266 ± 0.0066
biofilm OD600 [2]: 0.189 ± 0.01
